Molecular target: Voltage-gated potassium channel subunit beta-2 (Rattus norvegicus) (UniProt P62483)
Assay: inhibitors of rat Kvbeta2 reductase activity – biochemical, NADPH fluorescence, primary screen (AID 622);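 further: slope of raw intensity against log time taken from 70 to 1610 s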
Details: recombinant KvBeta, 4-cyanobenzaldehyde reduction, at 10 µM, stronger effect = higher value;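 active means fluorescence slope higher than the sample average by over 3 SD (cut at about -0.22 in these data, passing the limit was not always enough); inactive means the rest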

Voltage-gated potassium channel subunit beta-2 (Rattus norvegicus), sequence (P62483 whole entry, looked up): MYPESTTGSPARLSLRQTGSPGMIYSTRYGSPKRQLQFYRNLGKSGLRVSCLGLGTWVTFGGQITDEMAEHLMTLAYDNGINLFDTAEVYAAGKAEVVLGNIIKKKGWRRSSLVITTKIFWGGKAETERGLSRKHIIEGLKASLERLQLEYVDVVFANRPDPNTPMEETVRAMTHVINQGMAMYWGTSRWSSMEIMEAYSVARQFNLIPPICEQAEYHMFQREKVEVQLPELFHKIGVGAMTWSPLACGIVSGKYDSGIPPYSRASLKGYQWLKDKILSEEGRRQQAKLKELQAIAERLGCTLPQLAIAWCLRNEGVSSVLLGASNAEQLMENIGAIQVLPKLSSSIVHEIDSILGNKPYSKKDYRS

Fluorescence slope, inactive:
CCOC(=O)N1CCN(C(=O)c2cccn3c(=O)c4sccc4nc23)CC1 -0.0756
O=C(c1cc2ccccc2oc1=O)N1CCN(c2ccc(N3CCOCC3)nn2)CC1 -0.603
CCc1cccc(NC(=O)CCc2nc(-c3cccs3)no2)c1 -0.531
O=C(C1CC1)N1CCc2cc(Br)cc(S(=O)(=O)N3CCOCC3)c21 -0.59
CCOCCCNC(=O)C1CCCN(S(=O)(=O)CC)C1 (stereo not given) -0.408
C/C(N)=C(/C#N)C(=O)COC(=O)CCSc1ccccc1 -0.464
CCCOc1ccc(N2CC(C(=O)Nc3ccc4c(c3)OCO4)CC2=O)cc1 (stereo not given) -0.444
CCC(C)Nc1nc2c(c(=O)n(C)c(=O)n2C)n1Cc1ccc(F)cc1 (stereo not given) -0.617
COc1ccc2cc(C(c3nnnn3C3CCCCC3)N3CCCCCC3)c3nnnn3c2c1 (stereo not given) -0.444
O=C(Nc1cccnc1)Nc1ccccn1 -0.432
O=C(NC1CCCCC1)c1cc2nc(-c3ccco3)cc(C(F)(F)F)n2n1 -0.218
O=C(CCN1C(=O)COc2ccccc21)NCCN1CCN(c2cccc(Cl)c2)CC1 -0.602
CCCc1cc(=O)[nH]c(SCc2ccccc2)n1 -0.6
CC(CCc1ccco1)NC(=O)Cn1ncc2c1-c1ccccc1OC2 (stereo not given) -0.539
CCCNC(=O)c1ccccc1NC(=O)CN(c1ccccc1OCC)S(C)(=O)=O -0.465
CCS(=O)(=O)N1CCC(C(=O)NC2CCCCCCC2)CC1 -0.378
COc1ccc(C(=O)N2CCCc3ccccc32)cc1 -0.519
CCOC(=O)c1cnn(-c2sc(C(=O)OCC)c(C)c2C(=O)OCC)c1N -0.517
CCn1c(C(=O)N2CCCC(C(=O)NCCCc3ccccc3)C2)cc2sccc21 (stereo not given) -0.583
CCC1CCCCN1CCCNC(=O)CC1Oc2ccc(C)cc2NC1=O (stereo not given) -0.499
CC(C)OC(=O)CSc1nnc(-c2ccccn2)n1-c1ccccc1 -0.429
O=C(O)C1CC=CCC1C(=O)Nc1cc(Cl)ccc1Cl (stereo not given) -0.505
COC(=O)Nc1ccc(NC(C)=O)cc1 -0.493
O=C(COC(=O)c1cncc(Br)c1)NCCC1=CCCCC1 -0.338
COc1cccc(-c2noc(C3CCCN(C(=O)Cc4ccccc4)C3)n2)c1 (stereo not given) -0.609
Cc1cc(NS(=O)(=O)c2ccc(NC(=O)Nc3ccc4c(c3)OCO4)cc2)no1 -0.393
CCOC(=O)N1CCC(N2C(=O)c3ccc(C(=O)NCc4ccco4)cc3C2=O)CC1 -0.59
COc1ccc(C2CC(=O)C3=C(C2)Nc2ccccc2N(C(=O)C2CC2)C3c2cccnc2)cc1OC (stereo not given) -0.367
OC(CNCC1COc2ccccc2O1)COCc1cccs1 (stereo not given) -0.568
COC(=O)n1c(=S)oc2cc(Cl)ccc21 -0.638
CCOC(=O)C1CCN(C(=O)CCCCn2c(=O)[nH]c3ccccc3c2=O)CC1 -0.563
CN(c1ccc(OCc2nnc(-c3ccccc3)o2)cc1)S(=O)(=O)c1ccccc1 -0.335
Cc1ccccc1NC(=O)C1CCCN(S(=O)(=O)c2cnc[nH]2)C1 (stereo not given) -0.564
COc1ccc(C(=O)NCC(=O)NC2=NCCS2)cc1 -0.591
O=C1N2c3ccccc3CCc3cccc(c32)C1(O)C(F)(F)F (stereo not given) -0.641
Cn1c(=O)c2c(nc(CN3CCN(Cc4ccccc4)CC3)n2Cc2cccc(Cl)c2)n(C)c1=O -0.562
CN(C)c1ccc(CNCCC2(O)CCOC(C)(C)C2)cc1 (stereo not given) -0.472
CC(C(N)=O)N1C(=O)C2C3C=CC(C3)C2C1=O (stereo not given) -0.443
Nc1nc(-c2ccc(Br)s2)c(Br)s1 -0.507
O=C(c1c(F)cccc1F)N(Cc1ccccn1)C1CCCC1 -0.534

— PubChem BioAssay
